Results from PubChem BioAssay (NCI).
Compounds without any hit were thinned out: in the full panel of roughly 83,000, 20% have a hit.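 A percent growth of 40 corresponds to 60% growth inhibition; 0 means no net growth; -100 means all cells died. Active threshold: below 10.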 Calls of active or inactive are those of the source.

Experiments:
Experiment in all cases: NCI-60 one-dose screen, 48 h (100 = growth as untreated, 0 = no growth, -100 = all killed)
Details in all cases: 10 µM unless noted
DU-145 prostate = tested on: DU-145 prostate
K-562 leukemia = tested on: K-562 leukemia
MALME-3M melanoma = tested on: MALME-3M melanoma
MDA-MB-231 breast = tested on: MDA-MB-231 breast
SF-268 CNS = tested on: SF-268 CNS
SF-539 CNS = tested on: SF-539 CNS
UACC-257 melanoma = tested on: UACC-257 melanoma
M14 melanoma = tested on: M14 melanoma
HCT-15 colon = tested on: HCT-15 colon
HT29 colon = tested on: HT29 colon
SNB-75 CNS = tested on: SNB-75 CNS
SNB-19 CNS = tested on: SNB-19 CNS
U251 CNS = tested on: U251 CNS
PC-3 prostate = tested on: PC-3 prostate
SK-MEL-5 melanoma = tested on: SK-MEL-5 melanoma
UACC-62 melanoma = tested on: UACC-62 melanoma
LOX IMVI melanoma = tested on: LOX IMVI melanoma
SK-MEL-28 melanoma = tested on: SK-MEL-28 melanoma
SF-295 CNS = tested on: SF-295 CNS
RXF 393 renal = tested on: RXF 393 renal

Measured: growth

O=C1OC(c2ccc(-c3ccccc3)cc2)=C/C1=C/c1c(Cl)cccc1Cl
active: UACC-257 melanoma -33.6%
inactive: DU-145 prostate 96.3% | K-562 leukemia 89.5% | MALME-3M melanoma 64% | MDA-MB-231 breast 95.9% | SF-268 CNS 96.7% | SF-539 CNS 102% | M14 melanoma 105% | HCT-15 colon 83.7% | HT29 colon 101% | SNB-75 CNS 85.1% | SNB-19 CNS 105% | U251 CNS 102% | PC-3 prostate 91.8% | SK-MEL-5 melanoma 101% | UACC-62 melanoma 85.5% | LOX IMVI melanoma 103% | SK-MEL-28 melanoma 101%

Cc1cccc(C(=O)O)n1
inactive: DU-145 prostate 116% | K-562 leukemia 102% | MALME-3M melanoma 111% | MDA-MB-231 breast 120% | SF-268 CNS 107% | SF-295 CNS 98% | SF-539 CNS 99.7% | UACC-257 melanoma 105% | M14 melanoma 108% | HCT-15 colon 99.4% | HT29 colon 112% | SNB-75 CNS 103% | SNB-19 CNS 97.6% | U251 CNS 105% | PC-3 prostate 117% | SK-MEL-5 melanoma 98.3% | UACC-62 melanoma 101% | LOX IMVI melanoma 101% | SK-MEL-28 melanoma 123%

Oc1ccc(-c2cnc(-c3ccccc3)[nH]2)c(O)c1
active: UACC-257 melanoma -22.6%
inactive: DU-145 prostate 157% | K-562 leukemia 94.7% | MALME-3M melanoma 76.5% | MDA-MB-231 breast 92.1% | SF-268 CNS 100% | SF-539 CNS 107% | M14 melanoma 119% | HCT-15 colon 107% | HT29 colon 120% | SNB-75 CNS 94.2% | SNB-19 CNS 98% | U251 CNS 110% | PC-3 prostate 100% | SK-MEL-5 melanoma 105% | UACC-62 melanoma 85.6% | LOX IMVI melanoma 105% | SK-MEL-28 melanoma 105%

CCOc1c(C#N)c2c(N)ncnc2n1C1OC(CO)C(O)C1O (stereo not given)
active: DU-145 prostate -10.5% | K-562 leukemia 0.169%
inactive: MALME-3M melanoma 59.2% | MDA-MB-231 breast 87.1% | SF-268 CNS 25.2% | SF-295 CNS 71.3% | SF-539 CNS 62.5% | UACC-257 melanoma 83.5% | M14 melanoma 35% | HCT-15 colon 23.1% | HT29 colon 22.6% | SNB-75 CNS 62.4% | SNB-19 CNS 72.7% | U251 CNS 35.4% | PC-3 prostate 16.2% | SK-MEL-5 melanoma 79% | UACC-62 melanoma 49.8% | LOX IMVI melanoma 18.9% | SK-MEL-28 melanoma 20.4%

CCCCn1c(-c2ccc(F)cc2)nc2cc(OC)c(OC)cc2c1=O
active: UACC-257 melanoma -32.2%
inactive: DU-145 prostate 111% | K-562 leukemia 85.5% | MALME-3M melanoma 71.8% | MDA-MB-231 breast 87.1% | SF-268 CNS 101% | SF-539 CNS 101% | M14 melanoma 127% | HCT-15 colon 105% | HT29 colon 107% | SNB-75 CNS 98.8% | SNB-19 CNS 97.6% | U251 CNS 105% | PC-3 prostate 102% | SK-MEL-5 melanoma 89.8% | UACC-62 melanoma 81.8% | LOX IMVI melanoma 98.3% | SK-MEL-28 melanoma 97.5%

CCNS(=O)(=O)c1ccc(C)cc1
inactive: DU-145 prostate 96.5% | K-562 leukemia 105% | MALME-3M melanoma 104% | MDA-MB-231 breast 113% | RXF 393 renal 113% | SF-295 CNS 104% | SF-539 CNS 102% | UACC-257 melanoma 107% | M14 melanoma 106% | HCT-15 colon 98.5% | HT29 colon 117% | SNB-75 CNS 85.2% | SNB-19 CNS 103% | U251 CNS 105% | PC-3 prostate 95.7% | SK-MEL-5 melanoma 140% | UACC-62 melanoma 106% | LOX IMVI melanoma 100% | SK-MEL-28 melanoma 115%

COc1ccc(C2C3=C(COC3=O)N(CCO)c3cc(OC)c(OC)cc32)cc1 (stereo not given)
inactive: DU-145 prostate 113% | K-562 leukemia 82.5% | MDA-MB-231 breast 112% | RXF 393 renal 114% | SF-268 CNS 101% | SF-295 CNS 110% | SF-539 CNS 105% | UACC-257 melanoma 116% | M14 melanoma 108% | HCT-15 colon 98.9% | HT29 colon 95.1% | SNB-75 CNS 93.3% | SNB-19 CNS 109% | U251 CNS 101% | PC-3 prostate 106% | SK-MEL-5 melanoma 100% | UACC-62 melanoma 107% | LOX IMVI melanoma 101% | SK-MEL-28 melanoma 115%

COc1ccc2c(c1)N(CCO)C1=C(C(=O)OC1)C2c1cccc(Br)c1 (stereo not given)
active: DU-145 prostate -27.2% | MDA-MB-231 breast -10.6% | SF-295 CNS -19.4% | SF-539 CNS -6.97% | M14 melanoma 8.81% | HCT-15 colon 7.92% | HT29 colon -9.38% | SK-MEL-5 melanoma 2.15%
inactive: K-562 leukemia 13.6% | RXF 393 renal 44.4% | SF-268 CNS 25% | UACC-257 melanoma 60% | SNB-75 CNS 29.2% | SNB-19 CNS 35.4% | U251 CNS 14% | PC-3 prostate 26.2% | UACC-62 melanoma 25% | LOX IMVI melanoma 22.2% | SK-MEL-28 melanoma 58.6%

Cc1[nH]n(C(=O)c2ccncc2)c(=O)c1N=Nc1ccc(O)c(C(=O)O)c1
active: UACC-257 melanoma -14.1%
inactive: DU-145 prostate 132% | K-562 leukemia 91.1% | MALME-3M melanoma 94.2% | MDA-MB-231 breast 94% | SF-268 CNS 106% | SF-539 CNS 100% | M14 melanoma 114% | HCT-15 colon 112% | HT29 colon 115% | SNB-75 CNS 89.9% | SNB-19 CNS 116% | U251 CNS 119% | PC-3 prostate 102% | SK-MEL-5 melanoma 106% | UACC-62 melanoma 96.2% | LOX IMVI melanoma 75.7% | SK-MEL-28 melanoma 109%

NC(N)=N/N=C\c1cccc(OCc2ccccc2)c1
active: HT29 colon 1.4%
inactive: DU-145 prostate 101% | K-562 leukemia 27.1% | MALME-3M melanoma 85.8% | MDA-MB-231 breast 76% | RXF 393 renal 62.1% | SF-295 CNS 85.1% | SF-539 CNS 77.5% | UACC-257 melanoma 70.8% | M14 melanoma 59.7% | HCT-15 colon 45% | SNB-75 CNS 63.8% | SNB-19 CNS 83.2% | U251 CNS 23.3% | PC-3 prostate 71.5% | SK-MEL-5 melanoma 33% | UACC-62 melanoma 84.9% | LOX IMVI melanoma 51% | SK-MEL-28 melanoma 86%

CC(=O)Nc1ccc(Cl)cc1Cl
inactive: DU-145 prostate 111% | K-562 leukemia 64.9% | MALME-3M melanoma 112% | MDA-MB-231 breast 100% | SF-268 CNS 97.4% | SF-295 CNS 83.8% | SF-539 CNS 98.3% | UACC-257 melanoma 124% | M14 melanoma 102% | HCT-15 colon 118% | HT29 colon 103% | SNB-75 CNS 91.2% | SNB-19 CNS 97.8% | U251 CNS 103% | PC-3 prostate 308% | SK-MEL-5 melanoma 95.7% | LOX IMVI melanoma 93.8% | SK-MEL-28 melanoma 157%

Cn1c(=O)c2[nH]c(Cc3ccc4c(c3)OCO4)nc2n(C)c1=O
inactive: DU-145 prostate 115% | K-562 leukemia 108% | MALME-3M melanoma 126% | MDA-MB-231 breast 123% | RXF 393 renal 108% | SF-295 CNS 104% | SF-539 CNS 94.8% | UACC-257 melanoma 111% | M14 melanoma 107% | HCT-15 colon 93.8% | HT29 colon 120% | SNB-75 CNS 95.3% | SNB-19 CNS 101% | U251 CNS 110% | PC-3 prostate 86.1% | SK-MEL-5 melanoma 108% | UACC-62 melanoma 98% | LOX IMVI melanoma 99.5% | SK-MEL-28 melanoma 106%

O=C(Nc1ccccc1)C(CCCCN1C(=O)c2ccccc2C1=O)N1C(=O)c2ccccc2C1=O (stereo not given)
inactive: DU-145 prostate 95.4% | K-562 leukemia 82.8% | MDA-MB-231 breast 109% | RXF 393 renal 110% | SF-268 CNS 99.8% | SF-295 CNS 101% | SF-539 CNS 111% | UACC-257 melanoma 106% | M14 melanoma 105% | HCT-15 colon 102% | HT29 colon 107% | SNB-75 CNS 88.5% | SNB-19 CNS 101% | U251 CNS 102% | PC-3 prostate 98.5% | SK-MEL-5 melanoma 101% | UACC-62 melanoma 98.9% | LOX IMVI melanoma 101% | SK-MEL-28 melanoma 107%

O=C(Nc1ccc(Br)cc1)Nc1ccccc1Cl
inactive: DU-145 prostate 91.1% | K-562 leukemia 84.5% | MDA-MB-231 breast 72.5% | RXF 393 renal 83% | SF-268 CNS 93.8% | SF-539 CNS 89.3% | UACC-257 melanoma 88% | M14 melanoma 89.2% | HCT-15 colon 87.1% | HT29 colon 95.3% | SNB-75 CNS 77.8% | SNB-19 CNS 117% | U251 CNS 91.9% | PC-3 prostate 83.9% | SK-MEL-5 melanoma 101% | UACC-62 melanoma 56.5% | LOX IMVI melanoma 81.3% | SK-MEL-28 melanoma 107%

NC(N)=N/N=C\c1ccc(OCc2ccccc2)cc1
active: RXF 393 renal -3.77% | SK-MEL-5 melanoma -13%
inactive: DU-145 prostate 87.4% | K-562 leukemia 36% | MALME-3M melanoma 91.5% | MDA-MB-231 breast 66.1% | SF-295 CNS 99% | SF-539 CNS 87.7% | UACC-257 melanoma 90.4% | M14 melanoma 81.5% | HCT-15 colon 35.7% | HT29 colon 16.6% | SNB-75 CNS 43.9% | SNB-19 CNS 70.9% | U251 CNS 45.7% | PC-3 prostate 70.7% | UACC-62 melanoma 78.2% | LOX IMVI melanoma 59.6% | SK-MEL-28 melanoma 87.8%

COc1cc(Cn2c(-c3ccccc3)cc3c2-c2oncc2CC3)cc(OC)c1OC
inactive: K-562 leukemia 11.8% | MDA-MB-231 breast 47.1% | SF-268 CNS 44.8% | UACC-257 melanoma 58.8% | M14 melanoma 21.9% | HCT-15 colon 27.6% | SNB-19 CNS 44.5% | U251 CNS 24.1% | PC-3 prostate 20.6% | SK-MEL-5 melanoma 18.4% | UACC-62 melanoma 47.5% | LOX IMVI melanoma 39.4% | SK-MEL-28 melanoma 49.7%
active: DU-145 prostate -21.1% | RXF 393 renal 9.54% | SF-539 CNS -3.28% | HT29 colon 4.59% | SNB-75 CNS -17.3%

Cc1ccccc1CNc1ncnc2[nH]ncc12
inactive: DU-145 prostate 103% | K-562 leukemia 46.8% | MALME-3M melanoma 114% | MDA-MB-231 breast 106% | SF-268 CNS 95.4% | SF-295 CNS 84.3% | SF-539 CNS 97.6% | UACC-257 melanoma 107% | M14 melanoma 103% | HCT-15 colon 108% | HT29 colon 103% | SNB-75 CNS 94.8% | SNB-19 CNS 95.5% | U251 CNS 99.8% | PC-3 prostate 311% | SK-MEL-5 melanoma 106% | LOX IMVI melanoma 95% | SK-MEL-28 melanoma 136%
